# Measured values taken from the OligoGym collection.
# Target: FPGT-TNNI3K
# Assay: pooled miR-30 sensor sort-seq; sequence = guide strand
# Conditions: shRNA
# Also: reference of the scale not given here.
row,Sequence,sensor-assay potency score (higher = more potent)
1,TTCTTTTTCCTTGATCTGCAGG,-0.729
2,TTAATTTAGACTGCAAATCAAG,-1.11
3,TTTATTTCTGCATCGTCCTTTA,-0.351
4,TTGACTAGGTCAATGCTCTTGC,0.745
5,TAACATATGATTCACTGACTTT,-0.697
6,TTTGACTAGGTCAATGCTCTTG,-0.0852
7,TTTTATTTCTGCATCGTCCTTT,0.923
8,TTACATTTACATCAGCACCAAA,-1.01
9,TATCTTGAGCATTCACATCTGC,0.666
10,TTGAGCATTCACATCTGCTTTG,-0.576

# Target: FRMD4B
# Assay: as above
# Conditions: shRNA
row,Sequence,sensor-assay potency score (higher = more potent)
1,TTCCATTGGAATAACTTCCGAG,0.389
2,TTGAAACTGAAATCCTTCGTGG,0.853
3,TAAACTGCCATTACTTGCCATG,-1.04
4,TTACTTGCCATGATGAACTGAC,0.412
5,TTTGCTTTGCTTCCGGTCCAAG,-1.02
6,TTGTCATCTAATTTGAACGCAG,-0.725
7,TAGAAGTTTGGGCTGAACCAGC,-0.701
